Measured potencies and affinities stand elsewhere. A number with no mark means an inactive call. Calls of active or inactive are those of the source.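 How the source made its calls: active means compounds lowering cell ATP signal whose fitted half-effect concentration is at most twice the top tested dose; inconclusive means flat curves with 30 to 70% signal loss, or poor fits; inactive means the rest.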

A short description of this assay: loss of viability in hepatoma HepG2 cells – cell-based, ATP luminescence, dry powder, cytotoxicity control, dose response (AID 652118). To be noted: CellTiter-Glo ATP luminescence, 48 h; series mostly up to 26 µM; activity change, negative = cytotoxicity: at the top concentration.
With `C=CCOc1ccc(CN2CCC(CCOc3ccccc3)(C(=O)O)CC2)cc1Cl`, the “activity change, negative = cytotoxicity” value is -13.2%.

With `CCOC(=O)C1(CCOc2ccccc2)CCN(Cc2ccc(O)cc2)CC1`, the “activity change, negative = cytotoxicity” value is 3.84%.

As to `CCNC(=O)C1(CCOc2ccccc2)CCN(Cc2ccc(O)c(Cl)c2)CC1`, the “activity change, negative = cytotoxicity” value was 0.984%.

Regarding `CCOC(=O)C1(CCOc2ccccc2)CCN(Cc2ccc(OC)cc2)CC1`, the “activity change, negative = cytotoxicity” value is -19.6%.

On to `CCOC(=O)C1(CCOc2ccccc2)CCN(Cc2cccc(Cl)c2)CC1`, for which the “activity change, negative = cytotoxicity” value is -12.2%. The same measure, in the same setting: next, `CCOC(=O)C1(CCOC)CCN(Cc2ccc(O)c(Cl)c2)CC1`: -7.37%; `CCOC(=O)C1(Cc2ccccc2)CCN(Cc2ccc(O)c(Cl)c2)CC1`: -15.9%; `CCOC(=O)C1(CCOC)CCCN(Cc2ccc(Cl)cc2)C1` (configuration not stated): -0.17%.

For the compound `CC(C)(C)OC(=O)C1(CCOc2ccccc2)CCN(Cc2ccc(O)c(Cl)c2)CC1`, the “activity change, negative = cytotoxicity” value was -0.39%. `C/C1=C\[C@@H](O)C(C)(C)CCCC2(C)OC2C[C@@H]1OC(=O)c1ccc(O)cc1` (some centres not stated): the “activity change, negative = cytotoxicity” value is -14.3%. Still for that read-out and setting: next, `CCOC(=O)C1(CCOc2ccccc2)CCN(Cc2ccc3[nH]c(=O)oc3c2)CC1`: 1.95%; `C=CCOc1ccc(CN2CCC(CCOc3ccccc3)(C(=O)NCC)CC2)cc1Cl`: -1.24%. In the case of `CCOC(=O)C1(CCOc2ccccc2)CCN(Cc2ccc(O)c(Cl)c2)CC1`, the outcome was inactive. On to `O=C(Nc1ccccc1)C1(CCOc2ccccc2)CCN(Cc2ccc(O)c(Cl)c2)CC1`, for which the “activity change, negative = cytotoxicity” value is 2.3%. In the case of `O=C(NC1CCCC1)C1(CCOc2ccccc2)CCN(Cc2ccc(O)c(Cl)c2)CC1`, the “activity change, negative = cytotoxicity” value is -1.5%.

For the compound `C=CCOc1ccc(CN2CCC(CCOc3ccccc3)(C(=O)NC3CCCC3)CC2)cc1Cl`, the “activity change, negative = cytotoxicity” value is 0.235%. `C/C1=C\C[C@H](OC(=O)c2ccc(O)cc2)/C(C)=C/[C@@H](O)C(C)(C)CCC1`: the “activity change, negative = cytotoxicity” value is -0.876%.

The values above are taken from PubChem BioAssay AID652118 (Broad Institute, 2013).
